Results on 9 compounds are retold here after PubChem BioAssay.

Assay [1] is described as follows: viability loss in pontine glioma line – cell-based, SU-DIPG-XVII, MIPE5.0, CellTiter-Glo, qHTS, dose response (AID 1347060).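 For AC50: cells exposed to compound for 48 hours before viability readout.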 To be noted: CellTiter-Glo ATP luminescence.
Assay [2] in a line: viability loss in pontine glioma line – cell-based, JHH-DIPG-1, MIPE4.0, CellTiter-Glo, qHTS, dose response (AID 1347062; cut-off not given, nearly all actives have AC50 up to about 27 µM;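 for AC50: cells exposed to compound for two days before readout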). To be noted: JHH-DIPG-1 viability, CellTiter-Glo ATP luminescence.
A short description of assay [3]: viability loss in pontine glioma line – cell-based, SU-DIPG-IV, MIPE4.0, CellTiter-Glo, qHTS, dose response (AID 1347063; cut-off not given, nearly all actives have AC50 up to about 30 µM;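 note: compound exposure lasted 48 hours before the viability readout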). To be noted: CellTiter-Glo ATP luminescence. Background: Cellular ATP, detected with luciferase, serves as a proxy for viable cell number.
Assay [4] is described as follows: viability loss in pontine glioma line – cell-based, SU-DIPG-XIII, MIPE5.0, CellTiter-Glo, qHTS, dose response (AID 1347064; cut-off not given, nearly all actives have AC50 up to about 23 µM;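 for AC50: cells exposed to compound for 48 hours before the viability read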). To be noted: CellTiter-Glo ATP luminescence.
Assay [5] in a line: viability loss in pontine glioma line – cell-based, SU-DIPG-XXV, MIPE5.0, CellTiter-Glo, qHTS, dose response (AID 1347065).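 Note: cells exposed to compound for 48 hours before ATP readout.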 To be noted: CellTiter-Glo ATP luminescence.
The nature of assay [6]: growth inhibition of DIPG cells – cell-based, MIPE4.0 library, CellTiter-Glo luminescence, qHTS (AID 1347066; cut-off not given, nearly all actives have AC50 up to about 30 µM;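 note: cells exposed to compound for 48 hours before readout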). To be noted: SU-DIPG-VI viability, CellTiter-Glo ATP luminescence.
Assay [7] in a line: JHH-DIPG-1 glioma cell viability, MIPE5.0 library, CellTiter-Glo luminescence, qHTS (AID 1347067).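 Note: cells exposed to compound for 48 hours before readout.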 To be noted: JHH-DIPG-1 glioma viability, CellTiter-Glo ATP luminescence.
Assay [8] in a line: growth inhibition of DIPG cells – cell-based, MIPE5.0 library, qHTS (AID 1347068; cut-off not given, nearly all actives have IC50 up to about 30 µM;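 for IC50: cells exposed to compound for 48 hours before viability readout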). To be noted: SU-DIPG-XXV viability. A general note: qHTS replaces the single test concentration by a dilution series.
Assay [9] can be described thus: viability loss with induced miR-34 in A549 – imaging, A549 dox-inducible miR-34, nuclei and caspase counts, primary screen (AID 1347080;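 active = compounds whose cell count with miR-34 switched on is under 0.7 times the count with it off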). To be noted: A549 miR-34 inducible, Hoechst nuclei count, 48 h.
A short description of assay [10]: compounds altering HSF1 focus formation in cells – imaging, Selleck Cancer Library (AID 1347162; in the data active = plate-normalised HSF1 focus index below about 0.46). To be noted: human cells, HSF1 nuclear foci imaging, at 10 µM; SSMD: measured here: HSF1 foci SSMD mean; cell count: measured here: cell number; plate-normalised HSF1 focus index: stronger effect = lower value.
The nature of assay [11]: viability loss in pontine glioma line – cell-based, SU-DIPG-XIII, MIPE4.0, CellTiter-Glo, qHTS, dose response (AID 1347061; cut-off not given, nearly all actives have AC50 up to about 37 µM;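 note: cells exposed to compound for 48 hours before readout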). To be noted: CellTiter-Glo ATP luminescence.
Assay [12] is described as follows: MELAS cybrid and Rieske KO viability enhancers – cell-based, MELAS cybrids, Rieske KO mouse fibroblasts, CellTiter-Glo, primary screen (AID 1508586;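 active = mean z-score across replicates of 1.96 or higher in either the MELAS or the Rieske mutant cell line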;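 note: z relative to plate mean and SD of compound and empty wells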). To be noted: low glucose.
[13] abbreviates: stronger effect = lower value, cell number ratio, induced over uninduced.
[14] abbreviates: measured here: relative caspase fold change +Dox/-Dox.
The mark [15] stands for this setting: measured here: total cells with miR-34 induction, stronger effect = lower value.
The mark [16] stands for this setting: measured here: total cells without miR-34 induction.
Setting [17] is: MELAS cybrid survival, CellTiter-Glo 48 h, stronger effect = higher value.
[18] abbreviates: Rieske KO mouse fibroblast survival, CellTiter-Glo 72 h.

Broadly, the AC50 is the concentration at which the activity in the assay is half-maximal. Broadly, the IC50 is the midpoint of a concentration-inhibition curve.

Structures are written as SMILES. Several values for one entry are separate records, joined by “and”; a condition that tells them apart may be missing. Equal values may be shown once. Records with an inconclusive call do not appear. Activity calls are given as the source filed them. Unless noted, no cut-off is given here; in the data, nearly all actives have AC50 up to about 26 µM. Where a SMILES comes first, the peptide text is derived from it. The star is where a group is joined. Cbz = O=C(OCc1ccccc1)*

`CC(C)C[C@@H](C=O)NC(=O)[C@H](CC(C)C)NC(=O)[C@H](CC(C)C)NC(=O)OCc1ccccc1` (Cbz-Leu-Leu-Leu-aldehyde): the AC50 is 0.468 µM (active) in assay [1]; 0.166 µM (active) in assay [2]; 0.148 µM (active) in assay [3]; 0.059 µM (active) in assay [4]; 0.148 µM (active) in assay [5]; 0.296 µM (active) in assay [6]. The AC50 in assay [7] is 0.468 µM (active). Further, the IC50 in assay [8] was 0.263 µM (active). Also, the fold change in assay [9] (setting [13]) was 1.07 (inactive); in assay [9] (setting [14]) it was 1.23. Moreover, the cell count in [9] (setting [15]) came to 638; in assay [9] (setting [16]) it was 595; in assay [10] it was 6800. The SSMD in assay [10] came to 7.09. Moreover, the plate-normalised HSF1 focus index in assay [10] is 1.43 (inactive).
Consider `O=C1CCCC(=O)C1C(=O)c1ccc(C(F)(F)F)cc1[N+](=O)[O-]`, for which the call in assay [1], in [2], in assay [3], in [4], in assay [5] and in assay [6] was inactive. For the same compound, the call in assay [7] and in assay [8] was inactive.
With `C=C1C(=O)OC2/C=C(/C)CC/C=C(/C)CCC12` (stereo not given), the AC50 in assay [1] is 20.9 µM (active); in [5] it was 18.6 µM (active); in assay [7], 16.6 µM (active). Moreover, the result in [11] was inactive.
For the compound `CC[C@H](C)n1cc(C)c2c(C(=O)NCc3c(C)cc(C)[nH]c3=O)cc(-c3ccc(N4CCNCC4)nc3)cc21`, the call in assay [1] was inactive. Besides, the AC50 was 14.8 µM (active) in [11] and 23.5 µM (active) in assay [6]. Also, the IC50 in assay [8] is 20.9 µM (active).
With `CCN(CC)CCNC(=O)c1ccc2nc(-c3ccccc3)c(-c3ccc(CN4CCC(n5c(=O)[nH]c6ccccc65)CC4)cc3)nc2c1`, the AC50 in assay [1] was 11.8 µM (active); in assay [2], 8.33 µM (active); in assay [3], 4.69 µM (active); in assay [4] it was 14.8 µM (active); in [5] it was 10.5 µM (active); in assay [6], 3.32 µM (active). Besides, the AC50 in assay [7] was 10.5 µM (active). The 50% inhibitory concentration (IC50) in assay [8] is 7.42 µM (active).
Turning to `CC(C)n1c(/C=C/[C@H](O)C[C@H](O)CC(=O)O)c(-c2ccc(F)cc2)c2ccccc21`, the AC50 in assay [1] was 8.33 µM (active). Also, the compound was classed as inactive in assay [11], in assay [6] and in [8]. The fold change in assay [9] (setting [13]) is 1.07 (inactive); in [9] (setting [14]), 0.873. In addition, the cell count stood at 1670 in assay [9] (setting [15]) and 1560 in assay [9] (setting [16]). Also, the z-score is -2.58 (inactive) in assay [12] (setting [17]) and 0.0762 in assay [12] (setting [18]).
For `OCc1ccc(-c2ccc(-c3ccc(CO)s3)o2)s1`, the AC50 in assay [1] is 14.8 µM (active); in assay [2] it was 20.9 µM (active); in [3] it was 18.7 µM (active); in assay [4], 16.6 µM (active); in [5], 23.5 µM (active); in assay [7], 16.6 µM (active). Further, the fold change in [9] (setting [13]) was 0.99 (inactive) and 0.88 (inactive); in assay [9] (setting [14]), 0.768 and 1.19. Besides, the cell count in assay [9] (setting [15]) is 3070 and 2470; in assay [9] (setting [16]), 3100 and 2800. Further, the z-score is -0.467 (inactive) in assay [12] (setting [17]) and 0.342 in [12] (setting [18]).
In the case of `O=C(O)C1=CO[C@@H](O[C@@H]2O[C@H](CO)[C@@H](O)[C@H](O)[C@H]2O)[C@@H]2C(CO)=CC[C@H]12`, the result in [1], in assay [2], in [3], in assay [4], in [6] and in [7] was inactive. The compound was called inactive in [8].
On to `COc1cc2c(Nc3ccc(Cl)c(Cl)c3F)ncnc2cc1OCC1C[C@@H]2CN(C)C[C@@H]2C1` (stereo not given in full), for which the AC50 in assay [1] is 5.25 µM (active); in assay [2], 18.7 µM (active); in [3] it was 6.62 µM (active); in assay [4] it was 8.33 µM (active); in [5] it was 7.42 µM (active) and 8.33 µM (active); in [7] it was 4.68 µM (active) and 2.35 µM (active). The half-maximal inhibitory concentration (IC50) in [8] was 18.6 µM (active) and 16.6 µM (active).
